Assay [1] in a line: antimalarial activity against Dd2 strain (AID 2302;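 active = growth inhibition above 50% at the single 2 µM test dose, taken to imply half-maximal potency below 2 µM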;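 also: 0% = DMSO untreated growth and 100% = chloroquine plus artemisinin killed control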). Conditions: P. falciparum Dd2 in RBCs, LDH growth readout, 72 h; at 2 µM; active compounds read high.
The nature of assay [2]: human hepatoma cell viability loss – ATP luminescence, cytotoxicity control for P. falciparum antimalarial project, primary screen (AID 2303;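 active = inhibition above 50%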;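 also: 0% = DMSO wells and 100% = digitonin-killed cells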). The settings on record: HepG2 viability, 24-48 h, at 10 µM, active compounds read high.
For assay [3], the target named is L-lactate dehydrogenase (Plasmodium falciparum (isolate CDC / Honduras)) (UniProt Q27743). The assay is described as follows: PfLDH activity inhibition – cell lysate, 3D7 strain, counter-screen for P. falciparum growth inhibition project (AID 2304).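 Also: 0% = vehicle and 100% = reference inhibitor.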 The settings on record: P. falciparum 3D7 crude extract, LDH APAD/NBT absorbance; at 2 µM; active compounds read high. For orientation: Counterscreens check selectivity or assay interference.

A short description of assay [4]: inhibition of 3D7 malaria parasite growth – strain 3D7 (AID 2306).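 Also: 0% = DMSO wells and 100% = chloroquine plus artemisinin control wells.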 The settings on record: P. falciparum 3D7 erythrocytic growth, LDH absorbance, 72 h; at 2 µM; active compounds read high.
Assay [5] addresses Calcium-dependent protein kinase 1 (Plasmodium falciparum (isolate 3D7)) (UniProt P62344). In words: PfCDPK1 kinase inhibitors, biochemical, TCAMS library (AID 1159585; cut-off not given, nearly all actives have IC50 up to about 0.98 µM;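 also: inhibitors leave more ATP so luminescence rises with inhibition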). Conditions: recombinant PfCDPK1, Kinase-Glo ATP depletion luminescence. On the technique in general: In Kinase-Glo more light means more ATP remaining.
The target in assay [6] is Plasmodium falciparum protein kinase 6 (PK6, PF3D7_1337100) (UniProt Q8IDW1). In words: PfPK6 kinase inhibitors, biochemical, TCAMS library (AID 1159586). The settings on record: recombinant PfPK6, Kinase-Glo ATP depletion luminescence.
Assay [7] has as its target Protein kinase 7 (PK7), Plasmodium falciparum 3D7 (PF3D7_0213400) (UniProt Q7YTF7). In words: inhibition of Plasmodium PK7 catalytic activity – biochemical, TCAMS antimalarial set, Kinase-Glo luminescence (AID 1159587). Conditions: recombinant PfPK7, Kinase-Glo ATP depletion luminescence.
Assay [8] deals with Calcium-dependent protein kinase 4 (Plasmodium falciparum (isolate 3D7)) (UniProt Q8IBS5). In words: PfCDPK4 kinase inhibitors, biochemical, TCAMS library (AID 1159588; cut-off not given, nearly all actives have IC50 up to about 0.91 µM). The settings on record: recombinant PfCDPK4, Kinase-Glo ATP depletion luminescence.

Results on 20 compounds are retold here after PubChem BioAssay.

Values without a mark were called inactive. For some of these results: Potency and affinity values are given separately. Calls of active or inactive are those of the source. Unless noted, no rule for the calls is given here.

Chain of Calcium-dependent protein kinase 4 (Plasmodium falciparum (isolate 3D7)) (Q8IBS5 whole entry, looked up): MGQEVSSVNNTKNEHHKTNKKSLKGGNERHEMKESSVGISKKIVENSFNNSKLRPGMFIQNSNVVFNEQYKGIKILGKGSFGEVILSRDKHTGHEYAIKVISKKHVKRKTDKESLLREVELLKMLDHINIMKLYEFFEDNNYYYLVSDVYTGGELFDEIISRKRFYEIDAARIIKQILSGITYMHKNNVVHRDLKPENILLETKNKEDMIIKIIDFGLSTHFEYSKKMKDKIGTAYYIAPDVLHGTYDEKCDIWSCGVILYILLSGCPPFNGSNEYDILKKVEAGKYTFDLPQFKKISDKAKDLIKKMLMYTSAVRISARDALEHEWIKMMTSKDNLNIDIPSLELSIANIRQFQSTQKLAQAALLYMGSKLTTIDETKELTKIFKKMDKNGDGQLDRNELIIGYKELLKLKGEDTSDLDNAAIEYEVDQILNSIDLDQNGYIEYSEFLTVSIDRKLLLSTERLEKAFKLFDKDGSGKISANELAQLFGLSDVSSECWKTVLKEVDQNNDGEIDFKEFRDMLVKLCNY
Chain of L-lactate dehydrogenase (Plasmodium falciparum (isolate CDC / Honduras)) (Q27743 whole entry, looked up): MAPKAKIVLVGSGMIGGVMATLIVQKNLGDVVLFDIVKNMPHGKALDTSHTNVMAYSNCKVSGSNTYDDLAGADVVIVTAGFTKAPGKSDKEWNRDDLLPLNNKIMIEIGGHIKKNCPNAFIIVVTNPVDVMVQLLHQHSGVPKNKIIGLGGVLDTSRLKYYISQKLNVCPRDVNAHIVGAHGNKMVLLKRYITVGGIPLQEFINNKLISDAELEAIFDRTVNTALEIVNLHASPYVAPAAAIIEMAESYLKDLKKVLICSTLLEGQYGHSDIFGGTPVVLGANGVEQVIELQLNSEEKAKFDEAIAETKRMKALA
Chain of Protein kinase 7 (PK7), Plasmodium falciparum 3D7 (PF3D7_0213400) (Q7YTF7 1-343): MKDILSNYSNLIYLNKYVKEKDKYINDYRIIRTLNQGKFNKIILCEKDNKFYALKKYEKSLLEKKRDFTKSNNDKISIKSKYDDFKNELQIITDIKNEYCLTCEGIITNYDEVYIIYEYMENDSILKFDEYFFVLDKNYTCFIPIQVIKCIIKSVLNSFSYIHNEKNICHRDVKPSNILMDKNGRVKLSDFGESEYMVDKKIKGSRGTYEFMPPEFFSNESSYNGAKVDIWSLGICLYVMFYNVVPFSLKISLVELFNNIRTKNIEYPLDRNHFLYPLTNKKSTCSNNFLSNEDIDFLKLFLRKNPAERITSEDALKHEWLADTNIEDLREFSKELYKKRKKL
Chain of Plasmodium falciparum protein kinase 6 (PK6, PF3D7_1337100) (Q8IDW1 1-305): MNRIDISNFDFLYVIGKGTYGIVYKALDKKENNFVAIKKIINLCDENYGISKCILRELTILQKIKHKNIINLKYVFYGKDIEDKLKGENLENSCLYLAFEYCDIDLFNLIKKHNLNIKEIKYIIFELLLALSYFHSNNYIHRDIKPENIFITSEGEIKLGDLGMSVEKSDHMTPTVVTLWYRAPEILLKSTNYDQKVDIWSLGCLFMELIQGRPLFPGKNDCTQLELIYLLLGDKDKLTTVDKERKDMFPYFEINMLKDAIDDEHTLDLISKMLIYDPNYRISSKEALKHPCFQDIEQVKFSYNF
Chain of Calcium-dependent protein kinase 1 (Plasmodium falciparum (isolate 3D7)) (P62344 whole entry, looked up): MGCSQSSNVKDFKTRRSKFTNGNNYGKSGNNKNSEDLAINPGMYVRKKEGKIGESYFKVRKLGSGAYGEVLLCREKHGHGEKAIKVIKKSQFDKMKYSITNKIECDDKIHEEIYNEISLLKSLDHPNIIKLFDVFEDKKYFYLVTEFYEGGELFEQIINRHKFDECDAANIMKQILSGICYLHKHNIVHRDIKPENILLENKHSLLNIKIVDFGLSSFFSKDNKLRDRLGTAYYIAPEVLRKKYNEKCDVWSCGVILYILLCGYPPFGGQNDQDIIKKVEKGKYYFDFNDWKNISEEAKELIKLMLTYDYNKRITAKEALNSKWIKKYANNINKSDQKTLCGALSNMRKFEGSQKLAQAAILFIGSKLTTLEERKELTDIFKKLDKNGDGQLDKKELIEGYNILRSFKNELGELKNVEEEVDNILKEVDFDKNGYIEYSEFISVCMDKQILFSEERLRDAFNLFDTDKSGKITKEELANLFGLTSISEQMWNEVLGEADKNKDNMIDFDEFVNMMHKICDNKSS

As for `Ic1cc(CNC2CCCCC2)ccc1OCc1cccc(COc2ccc(CNC3CCCCC3)cc2I)c1`, the growth inhibition in assay [1] is 34%; in assay [4] it was 93% (active). The inhibition (commonly the relative decrease from the control value, in per cent) was -1% in assay [2] and -4% in assay [3]. For the same compound, the result in assay [5], in assay [6], in assay [7] and in assay [8] was inactive.
Regarding `Cc1c2c(nn1-c1ccccc1)C(c1ccccc1)N(c1ccccc1)C2=O` (stereo not given), the values for the growth inhibition in assay [1] and in assay [4] were 96% (active) and 92% (active), respectively. In addition, the inhibition in assay [2] was 42%; in assay [3], 1%. Besides, the outcome in assay [5], in assay [6], in assay [7] and in assay [8] was inactive.
For `O=C(/C=C/c1ccc(Cl)c(Cl)c1)N1CCC(CN2CCC(Cc3cc4ccccc4[nH]3)CC2)CC1`, the values for the growth inhibition in assay [1] and in assay [4] were 56% (active) and 96% (active), respectively. Further, the inhibition is 49% in assay [2] and -3% in assay [3]. The result in assay [5], in assay [6], in assay [7] and in assay [8] was inactive.
As for `COc1ccc(CCN2CCC(Nc3nc4ccccc4n3CCc3ccc(OC)cc3)CC2)cc1`, the growth inhibition was 88% (active) in assay [1] and 101% (active) in assay [4]. The inhibition in assay [2] was 34%; in assay [3], -1%. In addition, the result in assay [5], in assay [6], in assay [7] and in assay [8] was inactive.
Turning to `CC1(C)C(=O)Nc2ccccc2N1C(=O)CN1CCN(c2ccccc2O)CC1`, the growth inhibition in assay [1] is 72% (active); in assay [4] it was 92% (active). The inhibition was 7% in assay [2] and 0% in assay [3]. Moreover, the outcome in assay [5], in assay [6], in assay [7] and in assay [8] was inactive.
Consider `COc1cc(C(=O)Nc2ccc3nc(N4CCN(C)CC4)cc(C)c3c2)cc(OC)c1OC`, for which the growth inhibition in assay [1] is 79% (active); in assay [4], 102% (active). In addition, the inhibition is 18% in assay [2] and -6% in assay [3]. Besides, the outcome in assay [5], in assay [6], in assay [7] and in assay [8] was inactive.
In the case of `COC(=O)[C@@H](NC(=O)[C@@H](Nc1ccc(C#N)c2ccccc12)C(C)(C)C)c1ccc(O)cc1`, the values for the growth inhibition in assay [1] and in assay [4] were 74% (active) and 101% (active), respectively. Further, the inhibition in assay [2] was -4%; in assay [3], 1%. The result in assay [5], in assay [6], in assay [7] and in assay [8] was inactive.
Turning to `CN1CCN(S(=O)(=O)c2ccc3nccc(Nc4ccc(Oc5ccccc5)cc4)c3c2)CC1`, the growth inhibition was 91% (active) in assay [1] and 98% (active) in assay [4]. The values for the inhibition in assay [2] and in assay [3] were -9% and -3%, respectively. Besides, the outcome in assay [5], in assay [6], in assay [7] and in assay [8] was inactive.
For `O=C(COc1ccc(C(=O)c2ccccc2)cc1)Nc1nccs1`, the values for the growth inhibition in assay [1] and in assay [4] were 18% and 94% (active), respectively. The figures for the inhibition in assay [2] and in assay [3] were 0% and 2%, respectively. The result in assay [5], in assay [6], in assay [7] and in assay [8] was inactive.
For `c1ccc(CCNc2ccnc(Nc3ccc4cn[nH]c4c3)n2)cc1`, the growth inhibition is 100% (active) in assay [1] and 101% (active) in assay [4]. Moreover, the inhibition is 54% (active) in assay [2] and -3% in assay [3]. The result in assay [5], in assay [6], in assay [7] and in assay [8] was inactive.
On to `CON=Cc1sc(CNCCCNc2cc(=O)c3ccccc3[nH]2)c(C)c1Br`, for which the growth inhibition was 63% (active) in assay [1] and 96% (active) in assay [4]. Moreover, the values for the inhibition in assay [2] and in assay [3] were -8% and -1%, respectively. Besides, the result in assay [5], in assay [6], in assay [7] and in assay [8] was inactive.
In the case of `COc1cc(Nc2nccn3c(-c4ccsc4)cnc23)cc(OC)c1OC`, the growth inhibition in assay [1] is 78% (active); in assay [4], 93% (active). In addition, the results for the inhibition in assay [2] and in assay [3] were 26% and 3%, respectively. The result in assay [5], in assay [6], in assay [7] and in assay [8] was inactive.
Turning to `COc1ccc(CNC(=O)c2cnc3cc(-c4c(C)noc4C)ccc3c2Nc2ccccc2C(C)(C)C)cc1`, the growth inhibition in assay [1] was 69% (active); in assay [4], 99% (active). In addition, the inhibition in assay [2] is 9%; in assay [3], 0%. In addition, the result in assay [5], in assay [6], in assay [7] and in assay [8] was inactive.
On to `FC(F)(F)c1ccc(-c2ccc(CNC3CCN(CCN4CCOCC4)CC3)cc2)cc1`, for which the growth inhibition in assay [1] was 74% (active); in assay [4], 103% (active). Further, the values for the inhibition in assay [2] and in assay [3] were 44% and 0%, respectively. Also, the outcome in assay [5], in assay [6], in assay [7] and in assay [8] was inactive.
As for `COc1cc(-c2ccc3c(-c4ccc(C(=O)N5CCN(C)CC5)cc4)[nH]nc3n2)cc(OC)c1OC`, the values for the growth inhibition in assay [1] and in assay [4] were 54% (active) and 91% (active), respectively. Also, the figures for the inhibition in assay [2] and in assay [3] were 27% and 4%, respectively. For the same compound, the outcome in assay [5], in assay [6], in assay [7] and in assay [8] was inactive.
Turning to `O=C(NCCc1ccccc1)[C@H](Cc1ccccc1)Nc1ccnc(NCC2CCCCC2)n1`, the figures for the growth inhibition in assay [1] and in assay [4] were 53% (active) and 86% (active), respectively. In addition, the inhibition was 11% in assay [2] and 2% in assay [3]. In addition, the result in assay [5], in assay [6], in assay [7] and in assay [8] was inactive.
`Cc1ccc2c(c1)C1(CC(=O)N(CCc3scnc3C)C1=O)C(=O)N2Cc1ccccc1` (stereo not given): the growth inhibition in assay [1] is 73% (active); in assay [4], 83% (active). Besides, the figures for the inhibition in assay [2] and in assay [3] were -5% and 2%, respectively. Besides, the result in assay [5], in assay [6], in assay [7] and in assay [8] was inactive.
On to `Cc1c(S(=O)(=O)Nc2ccc3nccc(N4C[C@@H](C)N[C@@H](C)C4)c3c2)sc2ccc(Cl)cc12`, for which the growth inhibition in assay [1] was -4%; in assay [4], 92% (active). Besides, the results for the inhibition in assay [2] and in assay [3] were -8% and 5%, respectively. Besides, the outcome in assay [5], in assay [6], in assay [7] and in assay [8] was inactive.
Regarding `CN1CCCN(Cc2cccc(-c3cccc(NC(=O)c4cccc(C#N)c4)c3)c2)CC1`, the figures for the growth inhibition in assay [1] and in assay [4] were 33% and 95% (active), respectively. Also, the inhibition was 18% in assay [2] and 2% in assay [3]. Also, the outcome in assay [5], in assay [6], in assay [7] and in assay [8] was inactive.
Take `N#Cc1ccc(S(=O)(=O)N2C(c3cccc([N+](=O)[O-])c3)C(C(=O)c3ccccc3)N(C3CCCCC3)C2c2cccc([N+](=O)[O-])c2)cc1` (stereo not given): the growth inhibition was 79% (active) in assay [1] and 83% (active) in assay [4]. Further, the inhibition in assay [2] was 16%; in assay [3], -1%. The outcome in assay [5], in assay [6], in assay [7] and in assay [8] was inactive.
